Measured values: PubChem BioAssay (NCATS)
Results filed as inconclusive are left out. A number with no mark means an inactive call. The call rests on the fitted dose curve.

Assay: A High-Content qHTS Against Drug Library for the Identification of Small Molecules that Inhibit DYT1 Early Onset Primary Dystonia-Associated Cell Pathology (AID 1645839)
Details: HEK293 Flp-In EGFP-delE TorsinA, punctate imaging, 48 h; series mostly up to 46.1 µM; % pathology change, negative = correction: at the top concentration
From the text: Nicole Calakos M.D., Ph.D.
Duke University School of Medicine, Durham, NC
In DYT1 dystonia due to delGAG in the TOR1A gene, there is a robust and widely replicated finding of TorsinA protein mislocalization caused when the mutant protein is in excess of the wildtype protein (1-7). Stable HEK293 cell lines were created that replicate this phenomenon. Inducible expression of an EGFP-hu delE TorsinA encoding cDNA causes pronounced punctate cellular distribution. […] This phenotypic difference in EGFP-huTorsinA fusion protein distribution serves as an indicator of cell pathology. […] RNAi screen results with the assay were validated in DYT1 patient cell phenotypes, intersected with a known dystonia gene, and led to discovery of new human genetic dystonia associations.
The bioassay described herein is a high-content image screen with two readouts. The "%pathology" readout is the primary qHTS data channel, while the "cellcount" is the counterscreen qHTS channel. Desired active compounds are those that show inhibition in %pathology channel but no activity or minimal toxicity in cellcount readout.
1. Kustedjo, K., Bracey, M.H., and Cravatt, B.F. (2000). […] J. Biol. Chem. 275, 27933 - 27939.
2. Bragg, D.C., Kaufman, C.A., Kock, N., and Breakefield, X.O. (2004). Inhibition of N-linked glycosylation prevents inclusion formation by the dystonia-related mutant form of torsinA. Mol. Cell. Neurosci. 27, 417 - 426.
3. Gonzalez-Alegre, P., and Paulson, H.L. (2004). Aberrant Cellular Behavior of Mutant TorsinA Implicates Nuclear Envelope Dysfunction in DYT1 Dystonia. J. Neurosci. 24, 2593 - 2601.
4. Goodchild, R.E., and Dauer, W.T. (2004). Mislocalization to the nuclear envelope: an effect of the dystonia-causing torsinA mutation. Proc. Natl. Acad. Sci. U. S. A. 101, 847 - 852.
5. Kock, N., Allchorne, A.J., Sena-Esteves, M., Woolf, C.J., and Breakefield, X.O. (2006). RNAi blocks DYT1 mutant torsinA inclusions in neurons. Neurosci. Lett. 395, 201 - 205.
6. Hewett, J.W., Nery, F.C., Niland, B., Ge, P., Tan, P., Hadwiger, P., Tannous, B.A., Sah, D.W.Y., and Breakefield, X.O. (2008). siRNA knock-down of mutant torsinA restores processing through secretory pathway in DYT1 dystonia cells. Hum. Mol. Genet. 17, 1436 - 1445.
7. Calakos, N., Patel, V.D., Gottron, M., Wang, G., Tran-Viet, K.N., Brewington, D., Beyer, J.L., Steffens, D.C., Krishnan, R.R., and Zuchner, S. (2010). Functional evidence implicating a novel TOR1A mutation in idiopathic, late-onset focal dystonia. J. Med. Genet. 47, 646 - 650.
8. Rittiner* JE, Caffall* ZF, Hernandez-Martinez R, Sanderson SM, Pearson JL, Tsukayama KK, Liu AY, Xiao C, Tracy S, Shipman MK, Hickey P, Johnson J, Scott B, Stacy M, Saunders-Pullman R, Bressman S, Simonyan K, Sharma N, Ozelius LJ, Cirulli ET, Calakos N. Functional Genomic Analyses of Mendelian and Sporadic Disease Identify Impaired eIF2alpha Signaling as a Generalizable Mechanism for Dystonia. Neuron. 2016 Dec 21;92(6):1238-1251. doi: 10.1016/j.neuron.2016.11.012. Epub 2016 Dec 8. PMID: 27939583; PMCID: PMC5320521.
High-content, High-throughput Drug Screening Assay
The TorsinA mislocalization assay was modified from the previously published assay to accommodate compound testing in 1536 well format.1 Briefly, Flp-In T-REx 293 cells from Invitrogen in which a single copy of a cDNA is recombined into a specific genomic locus was used to create tetracycline-inducible expression of cDNA encoding either EGFP-hTOR1A (WT) or EGFP-delE hTOR1A (DYT1). WT and DYT1 cells were diluted to a concentration of 2 x 10^5 cells/mL in reduced serum media (DMEM High Glucose containing 1% tetracycline-tested FBS, 2 mM L-Glutamine, and 1% Penicillin/Streptomycin). 4 µl of WT cells and 4 µl of DTY1 cells were added to column 1 and columns 2-48, respectively, of a poly-D-lysine-coated, low base, black, clear bottom 1536 well plate (Corning, Corning, NY) using the BioRAPTR FRD Microfluidic Workstation (Beckman Coulter, Indianapolis, IN). The final cell number was 800 cells/well. […]

Row | SMILES | % pathology change, negative = correction
1 | Cc1c[nH]c2ccccc12 | 6.51%
2 | Oc1ccccc1C=NCc1ccccc1 | 1.65%
3 | Cc1cc(CC(=O)O)c(C)n1-c1ccc(Cl)cc1 | -32.9%
4 | COc1cc(C(=O)N2CCCCCCC2)cc(OC)c1OC | 6.1%
5 | Nc1nc(-c2ccccc2)c(Br)c(=O)[nH]1 | 17.4%
6 | NS(=O)(=O)c1ccc(Cl)c(S(N)(=O)=O)c1 | 21.7%
7 | CCOCCn1c(N2CCCN(C)CC2)nc2ccccc21 | 4.49%
8 | CCc1ccc(C(=O)C(C)CN2CCCCC2)cc1 (stereo not given) | -16.7%
9 | CC(O)Cn1cnc2c1c(=O)n(C)c(=O)n2C (stereo not given) | 13.2%
10 | CC[N+](C)(CC)CCOC(=O)C(O)(c1ccccc1)C1CCCCC1 (stereo not given) | 9.58%
11 | CCCCCCCC/C=C\CCCCCCCCN | -17.7%
12 | CC(C)(C)NC[C@H](O)COc1nsnc1N1CCOCC1 | -0.124%
13 | C[N+]1(CC2COC(c3ccccc3)(C3CCCCC3)O2)CCCCC1 (stereo not given) | 8.1%
14 | N#CCC(=O)NN | 17%
15 | NC(=O)c1ccccc1O | 2.78%
16 | CCCN(CCc1cccs1)[C@H]1CCc2c(O)cccc2C1 | 3%
17 | CCCCC(CC)COC(=O)c1ccc(N(C)C)cc1 (stereo not given) | 12.5%
18 | CC(=O)Oc1ccc(C)cc1 | 14.6%
19 | NCCNC(=O)c1ccc(Cl)cn1 | 19.7%
20 | O=C(CCN1CCN2CCCC2C1)N1c2ccccc2Sc2ccc(Cl)cc21 (stereo not given) | 5.41% [at 19.1 µM]

Row | SMILES | % pathology change, negative = correction
21 | Nc1ccc(C(=O)NCC(=O)O)cc1 | -1.65%
22 | OC[C@H]1O[C@@H](Oc2ccc(O)cc2)[C@H](O)[C@@H](O)[C@@H]1O | 6.26%
23 | COc1cc(C)nc(-n2nc(C)cc2OC)n1 | 1.49%
24 | Nc1ccc(S(=O)(=O)NCc2ccccc2)cc1 | 1.1%
25 | COc1cc(C(=O)NCc2ccc(OCCN(C)C)cc2)cc(OC)c1OC | 3.37%
26 | CCOc1ccc(NC(C)=O)cc1 | 3.56%
27 | Cc1ncc(CO)c(C=O)c1O | 9.33%
28 | CCCCCCCCCCCCCCCCO | -6.25%
29 | C=C[C@@]1(C)CC(=O)[C@]2(O)[C@@]3(C)[C@@H](O)CCC(C)(C)[C@@H]3[C@H](O)[C@H](OC(C)=O)[C@@]2(C)O1 | 8.7%
30 | CC(=O)Nc1ncc([N+](=O)[O-])s1 | -4.54%
31 | COP(=O)(OC)OC(c1ccc(Cl)cc1)P(=O)(OC)OC (stereo not given) | 5.87%
32 | CCN1CCN(C(=O)N[C@@H](C(=O)N[C@@H]2C(=O)N3C(C(=O)O)=C(CSc4nnnn4C)CS[C@H]23)c2ccc(O)cc2)C(=O)C1=O | 11.8%
33 | O=C(O)P(=O)(O)O | 7.57%
34 | CC(=O)O[C@]1(C(C)=O)CC[C@H]2[C@@H]3C=C(C)C4=CC(=O)CC[C@]4(C)[C@H]3CC[C@@]21C | 7.3%
35 | CCc1cc(Cl)c(OC)c(C(=O)NC[C@@H]2CCCN2CC)c1O | -20%
36 | OC[C@H]1O[C@@H]2O[C@H]3[C@H](O)[C@@H](O)[C@@H](O[C@H]4[C@H](O)[C@@H](O)[C@@H](O[C@H]5[C@H](O)[C@@H](O)[C@@H](O[C@H]6[C@H](O)[C@@H](O)[C@@H](O[C@H]7[C@H](O)[C@@H](O)[C@@H](O[C@H]8[C@H](O)[C@@H](O)[C@@H](O[C@H]1[C@H](O)[C@H]2O)O[C@@H]8CO)O[C@@H]7CO)O[C@@H]6CO)O[C@@H]5CO)O[C@@H]4CO)O[C@@H]3CO | 10.5%
37 | CC(=O)Nc1ccc(CC(=O)O)cc1 | 0.136%
38 | COc1ccc(/C=N/NC(=O)c2ccncc2)cc1OC | 2%
39 | Cc1ccc(S(=O)(=O)NC(=O)NC2CCCC2)cc1 | -0.951%
40 | C[N+]1(C)CCC(=C(c2ccccc2)c2ccccc2)CC1 | 14.2%
